Out of some 390,000 compounds screened, about 760 (0.19%) were called active. Where a call stands in place of a potency, no number is given. Roughly 3% stayed inconclusive and do not appear here. Calls come from the whole dose curve; as a rule, active = well fitted inhibition curve with a large enough effect; inconclusive = small, poorly fitted or top-dose-only effect; inactive = flat fitted curve, though single readings scatter. This excerpt belongs to a sample that is enriched for actives.
Potency is the fitted concentration of half-maximal effect.

The test is described as follows: qHTS for Inhibitors of Vif-A3F Interactions: qHTS. Note: nearly all actives have a fitted effect of over 65% in size. The settings on record: HeLa A3F-eYFP + Vif (tagged APOBEC3F with the HIV-1 protein that degrades it), YFP fluorescence increase; series mostly up to 46.1 µM. From the text: The recent discovery and characterization of host restriction factors, which provide a potent defense to invading retroviruses, has provided new targets for antiviral drug development. APOBEC3G (A3G) and APOBEC3F (A3F) are potent cytidine deaminases that block HIV-1 replication; HIV-1 expresses the Vif protein, which counteracts A3G and A3F by binding to them and inducing their proteasomal degradation. The Vif-A3G and Vif-A3F interactions provide two potential targets for development of small molecules which can interfere with the ability of Vif to degrade A3G or A3F. […] To identify inhibitors that can interfere with Vif mediated degradation of A3G and A3F, we have developed Hela cell lines that stably express A3G or A3F tagged with eYFP at the C-terminal end (A3G-eYFP or A3F-eYFP, respectively) and Vif. In the absence of an inhibitor, Vif induces degradation of A3G-eYFP and A3F-eYFP, and the cells are not fluorescent. In the presence of an inhibitor, it is expected that Vif will be unable to degrade A3G-eYFP and/or A3F-eYFP, resulting in an increase in yellow fluorescence. In this assays Vif A3F was screened against the Molecular Library Small Molecule Repository (MLSMR). NIH Chemical Genomics Center [NCGC] NIH Molecular Libraries Probe Centers Network [MLPCN] MLPCN Grant: MH093245 Assay Submitter (PI): Vinay Pathak, National Cancer Institute
5 uL of 700 cells/well of A3F-YFP cells are dispensed into black, clear bottom plates. The plates are incubated overnight at 37 deg C. 23 nL of compounds are added by pintool. The plates are incubated overnight at 37 deg C and then read on the TTP Acumen (Ex 488/ Em 500-530).
In general terms: qHTS replaces the single test concentration by a dilution series.
Regarding `CC1=CC(=Cc2sc3ccccc3[n+]2C)C=C(C)O1`, the Potency was 5.01 µM (active).
For `COC(=O)C1=C(c2cc3ccccc3o2)C[C@@H]2CC[C@H]1N2C(=O)NC1CCCCC1`, the Potency result was “inactive”.
Then `CC/C(=N\NC(=O)c1ccccc1O)c1c(O)n(Cc2ccccc2)c(=O)[nH]c1=O`, with 11.2 µM (active); and `Cc1ccc2c(c1)=C/C(=C\c1c(O)[nH]c(=O)[nH]c1=O)C(=O)N=2`, with “inactive”.
Then `CCC(=NCc1ccco1)c1c(O)n(Cc2ccccc2)c(=O)[nH]c1=O`, with “inactive”; and `COc1cc(Cn2c(N)c(C(=O)NCc3ccco3)c3nc4ccccc4nc32)cc(OC)c1OC`, with “inactive”; and `CCOc1ccc(CNC(=O)c2cccc(Nc3nc4ccccc4n4nnnc34)c2)cc1OC`, with 12.6 µM (active).
Take `CC(=CCOc1ccc2ccc(=O)oc2c1)C1=CC(=O)C(C)(C)O1`: the Potency entry was “inactive”.
The entry for `COC(=O)C1=C(c2ccc(Cl)c(C(F)(F)F)c2)C[C@@H]2CC[C@H]1N2C(=O)NC(C)C` is “inactive”; for `O=C(N/N=C/c1c(O)n(Cc2ccccc2)c(=O)[nH]c1=O)c1ccccc1` it is “inactive”; for `CC(C)(C)c1ccc(OC(=O)N2CCCCC2)cc1` it is “inactive”.
Turning to `C=C(C)C1(CCCC)C(=O)NC(=S)NC1=O`, the Potency result is “inactive”.
Then `O=c1c2ccccc2nc(/C=C/c2ccc(F)cc2)n1-c1ccccc1O`, with 22.4 µM (active).
Then `O=c1c2ccccc2nc(/C=C/c2ccco2)n1-c1ccccc1O`, with “inactive”; and `CCCn1c(C(=O)c2ccccc2OC)nc2ccccc21`, with “inactive”.
Turning to `CCC(C)(O)C(=O)OC1C(=O)OC2CC3C(C)=CC(=O)C(O)C3(C)C3C4(O)OCC23C1C(C)C4O` (stereo not given), the Potency entry is “inactive”.
Then `COC(=O)C1=C(c2cc3ccccc3s2)C[C@@H]2CC[C@H]1N2C(=O)NCc1cccc2ccccc12`, with “inactive”.
Then `CNP1(NC)=Nc2nn(-c3ccccc3)c(N)c2C(c2ccccc2)=N1`, with “inactive”.
Then `O=c1c2ccccc2[nH]c(=S)n1-c1cccc(Cl)c1`, with “inactive”; and `Cn1cc(/C=C/c2nc3ccccc3c(=O)n2-c2ccccc2)c2ccccc21`, with “inactive”.

The values above are taken from PubChem BioAssay AID602313 (National Center for Advancing Translational Sciences (NCATS), 2012).
